The list is not random: actives were taken first. Their share in the collection is about 1%.
Eya2 phos inh: inhibitors of human Eya2 phosphatase activity; O00167; hit rate 0.006% among 330,000; recombinant Eya2, OMFP fluorescence dephosphorylation (OMFP is methylfluorescein phosphate); Potency, µM (series often up to 76.9 µM), for the others: top-dose activity, negative = inhibition, usual class: inhibitors
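Eya2 (0.2 uM) preincubated 10 min at ambient with compound, then OMFP substrate added at 50 uM; 10 min reaction in 50 mM HEPES pH 7.5, 50 mM NaCl, 5 uM MgCl2, 0.05% BSA, 1 mM DTT. Fluorescence read at Ex 485/Em 525 nm.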
TrxR1 substrate: is turned over as a substrate by rat TrxR1 | hit rate 0.01% among 390,000 | Potency, µM (series often up to 114 µM), for inactives: top-dose activity change, negative = substrate turnover | O89049 | purified TrxR1 substrate turnover, NADPH consumption readout; note: nearly all actives have a fitted effect of over 50% in size
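Rat TrxR1, dispensed at 90 nM, was prereduced with 400 uM NADPH (final) for 5 min at ~22 deg C, then incubated with compound 15 min before 400 uM selenite. A first-read NADPH fluorescence drop versus no-compound background flagged substrates.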
rTrxR1 inhibitor: inhibitors of rat thioredoxin reductase 1. O89049. recombinant rTrxR1, NADPH fluorescence consumption, selenite substrate. Potency, µM (top dose mostly 114 µM), for inactives: at the top dose activity change, negative = inhibition, hits mostly inhibitors. hit rate 1% among 390,000; note: nearly all actives have a fitted effect of over 65% in size
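Rat TrxR1 (90 nM in the dispensed reagent) was pre-reduced with 400 uM NADPH for 5 min at room temperature, then incubated with compound for 15 min. After 400 uM selenite was added, NADPH fluorescence (Ex 340/Em 450 nm) was followed for 8 min.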
GALK inh: inhibitors of human galactokinase. P51570. Purified GALK, Kinase-Glo residual ATP luminescence. Potency, µM (series often up to 57.5 µM), for inactives: at the highest dose activity change, negative = inhibition, most hits filed as inhibitors. hit rate 0.007% among 270,000. AID 1868
Target sequence (P51570 whole entry, looked up): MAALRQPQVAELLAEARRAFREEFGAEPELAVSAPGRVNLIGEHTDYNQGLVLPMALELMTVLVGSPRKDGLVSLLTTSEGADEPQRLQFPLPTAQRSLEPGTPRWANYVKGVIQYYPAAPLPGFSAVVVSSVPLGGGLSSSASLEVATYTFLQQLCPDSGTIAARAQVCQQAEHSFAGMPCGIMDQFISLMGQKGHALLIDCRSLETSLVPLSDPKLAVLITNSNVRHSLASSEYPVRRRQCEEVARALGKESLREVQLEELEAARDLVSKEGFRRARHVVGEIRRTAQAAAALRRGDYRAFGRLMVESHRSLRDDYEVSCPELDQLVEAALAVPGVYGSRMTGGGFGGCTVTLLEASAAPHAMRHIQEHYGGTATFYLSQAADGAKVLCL
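GALK at 5 nM final was combined with compound, 35 uM ATP and 100 uM galactose in HEPES pH8.0 with MgCl2 and DTT. The reaction ran one hour at room temperature before luminescent ATP detection.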
USP2a inh: USP2a (human) protease inhibition; hit rate 0.01% among 330,000; O75604; USP2 core, Ub-CHOP2 coupled fluorogenic reporter, 485/531; Potency, µM (highest dose often 38.3 µM), for inactives: at the top dose activity change, negative = inhibition, most hits filed as inhibitors;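 note: plate controls were DMSO wells for no effect and full inhibition by NEM control for full effect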
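Cell-free coupled assay: 10nM USP2 core preincubated 30min RT with compound in Tris-HCl pH 8.0/CaCl2/CHAPS buffer, then 25nM Ub-CHOP2 and 25nM reporter substrate; fluorescence (Ex 485/Em 531) read after 60min RT, normalized to NEM inhibition, concentration-response curves fitted.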
RGS4 inhibitor: blocks human RGS4-accelerated GTP hydrolysis | Transcreener GDP fluorescence polarization, RGS4-accelerated GTP hydrolysis | Potency, µM (top dose mostly 114 µM), without a hit: top-dose activity change, negative = inhibition, actives largely listed as inhibitors | hit rate 0.039% among 390,000; note: nearly all actives have a fitted effect of over 75% in size
Target sequence (P49798 whole entry, looked up): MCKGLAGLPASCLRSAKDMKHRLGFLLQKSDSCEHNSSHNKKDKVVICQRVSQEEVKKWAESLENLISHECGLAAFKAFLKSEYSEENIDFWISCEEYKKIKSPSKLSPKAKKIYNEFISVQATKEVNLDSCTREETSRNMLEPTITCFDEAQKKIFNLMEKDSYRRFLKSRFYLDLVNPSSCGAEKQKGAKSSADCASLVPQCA
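MLSMR compounds (23 nl, pin-transferred) preincubated 10 min at room temperature with a 500nM (2x) first reagent, then RGS4 at 900nM (2x) plus Transcreener GDP mix added; fluorescence polarization (620/688 nm) read before and after 90 min at 30 °C.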
The depositor's hits bear a star; u = inconclusive; x = not tested or not shown; [ ] = remark or other dose. Calls come from the whole dose curve; as a rule, active = well fitted curve in the direction sought with a large enough effect; inconclusive = small, poorly fitted or top-dose-only effect, or another doubt; inactive = no such curve, though single readings can be large; an effect the other way counts as inactive or inconclusive. Unless noted, % is set by controls: 0 for no effect and ±100 for the full control effect; potency is the fitted concentration of half-maximal effect.

SMILES	Eya2 phos inh	TrxR1 substrate	rTrxR1 inhibitor	GALK inh	USP2a inh	RGS4 inhibitor
COC(=O)Cc1c(C)c2cc3c(c(C)c2oc1=O)OCN(CCc1ccccc1F)C3	x	432.6%	u	x	x	-31.3%
O=C(/C=C/c1ccco1)NCC1COc2ccccc2O1 (stereo not drawn)	-24.7%	0.5%	15.8µM*	-1.9%	-8.2%	u
COC(=O)[C@@H]1CCCN1S(=O)(=O)Cc1ccccc1	x	3.4%	19.8%	x	x	x
Cc1oc(-c2cccs2)nc1CS(=O)CC(=O)NCCCOC(C)C (stereo not drawn)	-19.6%	0.8%	12.6µM*	-0.1%	-0.5%	-11.1%
NC(=O)COc1ccccc1	-3.0%	7.1%	19.3%	4.3%	0.9%	-13.0%
Oc1ccc(NCc2ccc(OCc3ccccc3Cl)cc2)cc1	x	-10.6%	44.7µM*	x	x	u
CC(=O)OCCNc1cc(SCc2ccco2)c2nonc2c1[N+](=O)[O-]	-0.3%	-9.3%	22.4µM*	-0.4%	0.9%	-22.1%
Cc1cccc(NC(c2ccccc2C)c2ccc3ccc(C)nc3c2O)n1 (stereo not drawn)	x	5.0%	u	x	x	-19.3%
CN(C)S(=O)(=O)c1cccc(NC(=O)COC(=O)/C=C/c2ccco2)c1	-3.7%	-2.2%	25.1µM*	1.7%	1.4%	u
CN(C)c1ccc(/C=C2/CCCc3c2nc2ccccc2c3C(=O)O)cc1	x	-0.8%	u	x	x	x
Cc1ccc(CNC(=O)CSc2c3c(nc4cc(Cl)ccc24)CCCC3)o1	-11.9%	-3.6%	14.1µM*	-5.0%	0.9%	u
O=C(CSc1ccc(-c2ccco2)nn1)NCCc1ccccc1	-19.0%	2.7%	17.8µM*	-1.6%	-4.6%	-38.4%
CCOC(=O)c1cc(-c2ccccc2)n(-c2cccc(C(=O)Nc3ccc(OC)cc3)c2)c1C	x	-8.6%[57.1 µM]	7.2%[57.1 µM]	x	x	7.1%
Cc1ccc(C2C(C#N)=C(N)SC(N)=C2C#N)c(C)c1	u	-4.3%	2.82µM*	2.6%	4.2%	-12.5%
O=C(O)C1Nc2ccc(Br)cc2C2C=CCC12 (stereo not drawn)	4.5%	-0.8%	20µM*	-0.3%	-1.3%	u
Cc1cc(NS(=O)(=O)c2ccc(NC(=S)NC(=O)c3ccncc3)cc2)no1	1.8%	-6.3%	-16.2%	0.0%	7.9%	-3.3%
COc1cccc(CN2Cc3cccc4c3[C@H](C=CC4)CC2=O)c1	x	1.1%	-12.6%	x	x	x
Nc1nc(NCc2cccc(Cl)c2)c2[nH]cnc2n1	x	2.1%	12.5%	x	x	-8.7%
CCOc1ccc(C(C)=O)cc1N1C(=O)C2C3C=CC(C3)C2C1=O (stereo not drawn)	8.2%	9.0%[57.1 µM]	-5.5%	-2.4%	1.6%	10.3%
COc1cccc(CNC(=O)Cn2nc3c(cc2=O)CCCC3)c1OC	x	-6.8%[57.1 µM]	4.9%[57.1 µM]	x	x	17.8%
COc1ccc(/C(N)=N/OC(=O)c2ccco2)cc1OC	-9.7%	4.7%	22.3%[57.1 µM]	-1.3%	0.8%	u
C/C=C1\COC(C(=O)NC)(C(F)(F)F)C=C1C=C1CCCCC1 (stereo not drawn)	x	0.5%	1.41µM*	x	x	u
CC(=O)Nc1ccc(NC(=O)/C=C/c2ccc3c(c2)OCO3)cc1	-20.5%	12.5%[57.1 µM]	9.3%[57.1 µM]	-0.4%	1.0%	-10.6%
O=C(CCNc1cc(Cl)cc(Cl)c1)c1ccco1	3.5%	2.2%	8.91µM*	2.0%	-4.4%	12.5%
COC(=O)Nc1ccccc1C(=O)N1CCN(c2ccc(C)cc2)CC1	2.1%	2.0%	-1.3%	-0.3%	1.8%	-25.7%
SMILES	Eya2 phos inh	TrxR1 substrate	rTrxR1 inhibitor	GALK inh	USP2a inh	RGS4 inhibitor
COc1cc(C(=O)O/N=C2\C=CC(=O)C(C)=C2)cc(OC)c1OC	5.6%	-3.2%	2.82µM*	-2.0%	1.8%	u
COc1ccc(NC(=O)c2c(NCc3ccc(C)o3)sc3c2CCC(C)C3)c(OC)c1 (stereo not drawn)	x	-1.0%[57.1 µM]	-7.1%[57.1 µM]	x	x	u
Cc1ccc(Nc2nc3nonc3nc2Nc2cccc(C(F)(F)F)c2)cc1Cl	x	-0.6%	7.6%	x	x	-3.4%
COc1ccc(NC(=O)CSc2ccc(-c3ccco3)nn2)cc1	10.0%	-9.2%	50.1µM*	3.6%	2.4%	3.5%
Cc1ccc(N2CCN(C(=O)c3ccccc3NC(=O)/C=C\C(=O)O)CC2)cc1	-18.4%	1.3%	50.1µM*	-0.9%	-2.0%	-23.6%
O=C1C=C(c2c(O)ccc3ccccc23)c2ccccc2C1=O	x	79.4µM*	u	x	x	u
COC(=O)Cc1c(C)c2cc3c(c(C)c2oc1=O)OCN(CCc1ccc(OC)cc1)C3	x	351.4%	79.4µM*	x	x	-11.7%
Nc1c(C2CCCCC2)c(=O)on1C(=O)c1ccccc1	x	-0.6%	44.7µM*	x	x	-27.1%
O=S(=O)(NCCc1csc2nc(-c3ccc(Cl)cc3)nn12)c1cccs1	x	-0.5%[57.1 µM]	17.9%[57.1 µM]	x	x	23.4%
CCCn1c(CCC(=O)O)ccc1-c1cccs1	-0.3%	31.2%	50.1µM*	-0.7%	-0.2%	6.0%
Cc1ccccc1NC(=O)CSc1nnc(-c2ccco2)c(-c2ccco2)n1	11.1%	-0.2%	2.51µM*	4.1%	u	u
NC(=O)COC(=O)c1cc(-c2ccco2)nc2ccccc12	-10.2%	60.3%	79.4µM*	-0.3%	-0.1%	11.6%
COCCCn1c(CCC(=O)O)ccc1-c1cccs1	-1.1%	64.5%[57.1 µM]	u	-1.4%	4.4%	-23.6%
CCCS(=O)(=O)c1c(S(=O)(=O)CCC)c2ccccn2c1C(=O)OC	-3.0%	12.1%	39.8µM*	2.5%	0.5%	-15.1%
O=C(CN1C(=O)NC2(CCCC2)C1=O)Oc1ccc2ccc(=O)oc2c1	4.6%	854.7%	79.4µM*	x	-0.2%	-26.7%
CC(C(=O)c1ccccc1)[n+]1cccc(Cl)c1 (stereo not drawn)	x	10.6%[0.0914 µM]	-9.5%	x	x	x
O=C1CC(Sc2nnc(-c3ccccc3)o2)C(=O)N1c1ccccc1 (stereo not drawn)	3.1%	-1.1%	7.08µM*	1.2%	2.1%	11.5%
Cc1ccc(S(=O)(=O)N2CCN(c3nc(-c4ncco4)nc4ccccc34)CC2)cc1	x	1.4%	7.7%	x	x	-46.2%
O=C(CSc1nnc(-c2cnccn2)n1Cc1ccco1)c1ccccc1	-1.5%	-1.4%	56.2µM*	-1.7%	-3.9%	-24.1%
CNC(=O)C1(C(F)(F)F)C/C(=C/CCO)CCCO1 (stereo not drawn)	x	-3.4%	9.5%	x	x	14.0%
O=C(C[n+]1csc2ccccc21)c1ccc(I)cc1	x	14.1%	9.3%[0.0914 µM]	x	x	x

Screening results from PubChem BioAssay.
